Assay results: PMC7862700, “An all-to-all approach to the identification of sequence-specific readers for epigenetic DNA modifications on cytosine”

How the values were obtained:
Assay in all cases: DAPPL (digital affinity profiling via proximity ligation, sequencing); 10 mM Tris-HCl pH 7.5, 50 mM NaCl, 1 mM DTT, 4% glycerol, room temperature, 30 min; GST-TFs on glutathione beads, 16-mer random dsDNA library, 0.1% formaldehyde crosslink after washing; high values mean tight binding
FLI1 = molecular target: T1, FLI1 (Homo sapiens, UniProt Q01543 1-452); conditions: protein: recombinant; tags: N-terminal GST; dsDNA, one strand shown
T1 sequence: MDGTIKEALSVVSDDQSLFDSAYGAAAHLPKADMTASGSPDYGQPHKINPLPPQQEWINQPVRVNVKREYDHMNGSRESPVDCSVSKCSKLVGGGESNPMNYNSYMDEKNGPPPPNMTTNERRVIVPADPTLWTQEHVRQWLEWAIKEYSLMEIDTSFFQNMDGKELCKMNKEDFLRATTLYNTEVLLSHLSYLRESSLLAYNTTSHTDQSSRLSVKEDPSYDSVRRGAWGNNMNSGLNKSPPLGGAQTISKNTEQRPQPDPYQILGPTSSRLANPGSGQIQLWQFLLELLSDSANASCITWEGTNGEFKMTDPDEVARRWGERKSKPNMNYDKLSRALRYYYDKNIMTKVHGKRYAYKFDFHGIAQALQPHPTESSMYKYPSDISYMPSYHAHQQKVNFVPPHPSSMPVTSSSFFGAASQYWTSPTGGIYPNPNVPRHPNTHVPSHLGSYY
Summary of the method: (§1)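 Human transcription factors were made in yeast as GST fusions, captured on glutathione beads and barcoded with DNA. With a tag-only sample included, the pool was incubated with 200 nmole of a random double-stranded 16-mer DNA library in Tris/NaCl/DTT/glycerol buffer at room temperature for 30 min, then crosslinked with 0.1% formaldehyde after washing, ligated by proximity, amplified and sequenced. For binding signal, each hexamer's read frequency for a factor is divided by its frequency for the tag-only sample.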

ELK1 = molecular target: T2, ELK1 (Homo sapiens, UniProt P19419 1-428); conditions: protein: recombinant; tags: N-terminal GST; dsDNA, one strand shown
T2 sequence: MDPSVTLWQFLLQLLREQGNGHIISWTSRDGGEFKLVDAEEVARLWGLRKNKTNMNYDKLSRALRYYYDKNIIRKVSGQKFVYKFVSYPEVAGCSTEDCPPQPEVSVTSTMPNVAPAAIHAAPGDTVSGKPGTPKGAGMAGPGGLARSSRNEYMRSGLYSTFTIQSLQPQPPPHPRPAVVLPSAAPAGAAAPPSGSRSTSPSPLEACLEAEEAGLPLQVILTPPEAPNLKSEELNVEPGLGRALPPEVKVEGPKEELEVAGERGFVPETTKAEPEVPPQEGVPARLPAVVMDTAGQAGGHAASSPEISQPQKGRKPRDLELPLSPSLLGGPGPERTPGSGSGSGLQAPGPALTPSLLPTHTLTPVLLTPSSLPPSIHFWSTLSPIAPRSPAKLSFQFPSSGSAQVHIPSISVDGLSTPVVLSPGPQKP
Summary of the method: as §1

GABPA = molecular target: T3, GABPA (Homo sapiens, UniProt Q06546 1-454); conditions: protein: recombinant; tags: N-terminal GST; dsDNA, one strand shown
T3 sequence: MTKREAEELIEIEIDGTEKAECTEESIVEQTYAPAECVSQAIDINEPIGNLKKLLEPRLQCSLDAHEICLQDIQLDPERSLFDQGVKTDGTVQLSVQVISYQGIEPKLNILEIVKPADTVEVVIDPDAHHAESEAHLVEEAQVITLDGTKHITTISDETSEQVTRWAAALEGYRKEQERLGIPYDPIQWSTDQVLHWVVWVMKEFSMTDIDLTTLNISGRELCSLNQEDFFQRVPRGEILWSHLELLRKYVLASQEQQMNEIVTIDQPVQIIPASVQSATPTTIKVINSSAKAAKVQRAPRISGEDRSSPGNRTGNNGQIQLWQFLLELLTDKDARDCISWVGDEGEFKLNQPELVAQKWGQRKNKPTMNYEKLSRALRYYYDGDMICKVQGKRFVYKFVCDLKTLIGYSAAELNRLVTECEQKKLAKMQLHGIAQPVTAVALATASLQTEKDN
Summary of the method: as §1

ERG = molecular target: T4, ERG (Homo sapiens, UniProt P11308 1-479); conditions: protein: recombinant; tags: N-terminal GST; dsDNA, one strand shown
T4 sequence: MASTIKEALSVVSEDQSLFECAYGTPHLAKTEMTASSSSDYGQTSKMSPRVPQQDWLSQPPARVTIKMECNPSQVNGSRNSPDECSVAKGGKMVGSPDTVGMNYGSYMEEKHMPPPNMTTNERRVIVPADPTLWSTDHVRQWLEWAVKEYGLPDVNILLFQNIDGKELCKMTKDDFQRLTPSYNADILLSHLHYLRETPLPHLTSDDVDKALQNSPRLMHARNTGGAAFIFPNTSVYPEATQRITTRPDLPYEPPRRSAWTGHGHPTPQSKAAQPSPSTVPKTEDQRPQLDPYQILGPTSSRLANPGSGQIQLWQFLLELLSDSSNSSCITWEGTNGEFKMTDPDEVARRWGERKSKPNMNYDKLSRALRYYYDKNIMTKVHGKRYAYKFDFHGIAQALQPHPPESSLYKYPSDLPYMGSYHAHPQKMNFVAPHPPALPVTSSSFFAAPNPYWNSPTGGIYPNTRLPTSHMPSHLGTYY
Summary of the method: as §1

ELF1 = ELF1 (Homo sapiens, UniProt P32519 1-619); conditions: protein: recombinant; tags: N-terminal GST; dsDNA, one strand shown
Chain of ELF1 (P32519 whole entry): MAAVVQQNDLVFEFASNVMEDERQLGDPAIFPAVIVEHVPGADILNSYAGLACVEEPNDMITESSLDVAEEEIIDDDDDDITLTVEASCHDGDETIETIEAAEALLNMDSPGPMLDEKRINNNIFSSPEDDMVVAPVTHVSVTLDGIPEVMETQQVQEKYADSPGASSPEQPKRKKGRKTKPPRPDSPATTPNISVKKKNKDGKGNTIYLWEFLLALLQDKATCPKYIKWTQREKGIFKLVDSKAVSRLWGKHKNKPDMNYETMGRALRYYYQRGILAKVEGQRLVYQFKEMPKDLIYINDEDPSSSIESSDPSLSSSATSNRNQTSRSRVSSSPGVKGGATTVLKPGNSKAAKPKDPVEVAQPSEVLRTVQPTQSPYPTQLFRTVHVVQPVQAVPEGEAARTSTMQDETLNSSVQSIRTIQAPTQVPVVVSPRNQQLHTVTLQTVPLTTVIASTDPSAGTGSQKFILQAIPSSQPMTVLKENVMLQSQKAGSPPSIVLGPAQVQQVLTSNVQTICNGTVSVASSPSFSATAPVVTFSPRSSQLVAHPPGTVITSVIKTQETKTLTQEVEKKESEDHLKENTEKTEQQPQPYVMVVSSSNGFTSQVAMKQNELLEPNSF
Summary of the method: as §1

EHF = molecular target: T5, EHF (Homo sapiens, UniProt Q9NZC4 1-300); conditions: protein: recombinant; tags: N-terminal GST; dsDNA, one strand shown
T5 sequence: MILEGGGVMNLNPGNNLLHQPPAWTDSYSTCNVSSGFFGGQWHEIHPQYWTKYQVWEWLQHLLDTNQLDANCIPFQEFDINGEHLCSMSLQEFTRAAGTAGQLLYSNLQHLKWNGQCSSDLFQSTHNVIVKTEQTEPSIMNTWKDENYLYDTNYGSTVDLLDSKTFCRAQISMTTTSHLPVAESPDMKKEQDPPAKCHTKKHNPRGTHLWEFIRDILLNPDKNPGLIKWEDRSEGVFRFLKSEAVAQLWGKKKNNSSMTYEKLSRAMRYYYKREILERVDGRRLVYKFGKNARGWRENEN
Summary of the method: as §1

SPI1 = SPI1 (Homo sapiens, UniProt P17947 1-270); conditions: protein: recombinant; tags: N-terminal GST; dsDNA, one strand shown
Summary of the method: as §1

SPIB = SPIB (Homo sapiens, UniProt Q01892 1-262); conditions: protein: recombinant; tags: N-terminal GST; dsDNA, one strand shown
Chain of SPIB (Q01892 whole entry): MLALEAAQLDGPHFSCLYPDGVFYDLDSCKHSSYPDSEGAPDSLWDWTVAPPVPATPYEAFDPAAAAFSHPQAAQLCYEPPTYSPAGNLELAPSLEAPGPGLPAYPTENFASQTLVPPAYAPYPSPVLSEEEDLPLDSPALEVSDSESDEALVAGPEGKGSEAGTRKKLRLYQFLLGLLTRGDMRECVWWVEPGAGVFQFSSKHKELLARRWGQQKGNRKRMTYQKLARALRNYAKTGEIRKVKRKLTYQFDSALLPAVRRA
Summary of the method: as §1

ELK3 = molecular target: T6, ELK3 (Homo sapiens, UniProt P41970 1-407); conditions: protein: recombinant; tags: N-terminal GST; dsDNA, one strand shown
T6 sequence: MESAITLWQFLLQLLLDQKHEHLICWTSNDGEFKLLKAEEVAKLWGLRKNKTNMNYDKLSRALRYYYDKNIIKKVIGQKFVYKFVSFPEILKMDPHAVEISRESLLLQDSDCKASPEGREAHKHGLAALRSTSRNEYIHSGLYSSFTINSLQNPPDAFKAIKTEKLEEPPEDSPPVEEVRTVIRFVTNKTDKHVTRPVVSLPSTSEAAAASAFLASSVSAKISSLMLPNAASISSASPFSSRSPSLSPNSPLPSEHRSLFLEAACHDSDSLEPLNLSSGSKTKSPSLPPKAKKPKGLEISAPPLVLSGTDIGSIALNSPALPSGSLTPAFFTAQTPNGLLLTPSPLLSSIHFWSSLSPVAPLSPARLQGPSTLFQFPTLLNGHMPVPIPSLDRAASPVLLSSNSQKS
Summary of the method: as §1

FEV = molecular target: T7, FEV (Homo sapiens, UniProt Q99581 1-238); conditions: protein: recombinant; tags: N-terminal GST; dsDNA, one strand shown
T7 sequence: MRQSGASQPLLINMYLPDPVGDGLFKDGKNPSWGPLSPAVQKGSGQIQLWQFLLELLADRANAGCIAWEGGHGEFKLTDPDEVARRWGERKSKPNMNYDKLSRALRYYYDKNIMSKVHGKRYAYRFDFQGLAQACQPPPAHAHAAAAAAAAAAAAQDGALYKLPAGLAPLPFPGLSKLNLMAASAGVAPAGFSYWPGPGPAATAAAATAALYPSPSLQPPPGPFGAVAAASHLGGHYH
Summary of the method: as §1

ETV5 = ETV5 (Homo sapiens, UniProt P41161 1-510); conditions: protein: recombinant; tags: N-terminal GST; dsDNA, one strand shown
Chain of ETV5 (P41161 whole entry): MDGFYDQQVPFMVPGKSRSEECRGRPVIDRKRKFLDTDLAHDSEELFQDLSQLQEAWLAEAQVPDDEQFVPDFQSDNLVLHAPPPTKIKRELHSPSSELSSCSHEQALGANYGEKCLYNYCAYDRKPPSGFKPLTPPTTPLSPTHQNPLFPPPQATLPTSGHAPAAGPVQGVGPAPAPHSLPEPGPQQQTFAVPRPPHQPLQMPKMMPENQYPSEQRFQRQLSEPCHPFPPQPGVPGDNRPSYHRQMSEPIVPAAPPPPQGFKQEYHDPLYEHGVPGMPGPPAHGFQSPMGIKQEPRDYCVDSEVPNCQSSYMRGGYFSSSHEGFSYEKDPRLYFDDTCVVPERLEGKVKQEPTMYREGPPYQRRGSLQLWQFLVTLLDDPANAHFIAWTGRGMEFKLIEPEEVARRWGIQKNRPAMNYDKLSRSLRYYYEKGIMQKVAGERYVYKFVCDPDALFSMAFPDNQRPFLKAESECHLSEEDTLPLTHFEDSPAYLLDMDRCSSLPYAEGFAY
Summary of the method: as §1

HSF1 = HSF1 (Homo sapiens, UniProt Q00613 1-529); conditions: protein: recombinant; tags: N-terminal GST; chain copies: 3; dsDNA, one strand shown
Chain of HSF1 (Q00613 whole entry): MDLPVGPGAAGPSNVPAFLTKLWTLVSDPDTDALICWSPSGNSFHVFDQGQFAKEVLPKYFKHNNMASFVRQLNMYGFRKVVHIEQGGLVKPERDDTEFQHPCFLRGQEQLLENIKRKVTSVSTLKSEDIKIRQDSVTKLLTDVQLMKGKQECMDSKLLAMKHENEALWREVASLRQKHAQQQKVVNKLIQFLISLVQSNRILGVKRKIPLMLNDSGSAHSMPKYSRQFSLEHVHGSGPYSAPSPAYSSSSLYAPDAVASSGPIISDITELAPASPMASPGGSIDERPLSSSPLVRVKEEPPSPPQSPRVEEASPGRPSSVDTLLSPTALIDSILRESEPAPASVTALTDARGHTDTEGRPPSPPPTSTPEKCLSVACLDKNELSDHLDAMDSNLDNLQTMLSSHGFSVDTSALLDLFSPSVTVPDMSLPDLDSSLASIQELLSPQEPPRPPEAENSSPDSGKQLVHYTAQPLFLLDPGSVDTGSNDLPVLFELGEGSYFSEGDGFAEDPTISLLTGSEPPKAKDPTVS
Summary of the method: as §1

SPIC = molecular target: T8, SPIC (Homo sapiens, UniProt Q8N5J4 1-248); conditions: protein: recombinant; tags: N-terminal GST; dsDNA, one strand shown
T8 sequence: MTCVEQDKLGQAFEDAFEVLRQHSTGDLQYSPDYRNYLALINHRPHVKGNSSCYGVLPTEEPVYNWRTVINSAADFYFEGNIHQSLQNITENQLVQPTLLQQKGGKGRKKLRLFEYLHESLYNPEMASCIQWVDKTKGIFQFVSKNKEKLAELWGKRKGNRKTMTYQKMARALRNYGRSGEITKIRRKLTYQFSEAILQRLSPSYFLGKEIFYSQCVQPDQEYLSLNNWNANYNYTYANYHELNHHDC
Summary of the method: as §1

ELF4 = ELF4 (Homo sapiens, UniProt Q99607 1-663); conditions: protein: recombinant; tags: N-terminal GST; dsDNA, one strand shown
Chain of ELF4 (Q99607 whole entry): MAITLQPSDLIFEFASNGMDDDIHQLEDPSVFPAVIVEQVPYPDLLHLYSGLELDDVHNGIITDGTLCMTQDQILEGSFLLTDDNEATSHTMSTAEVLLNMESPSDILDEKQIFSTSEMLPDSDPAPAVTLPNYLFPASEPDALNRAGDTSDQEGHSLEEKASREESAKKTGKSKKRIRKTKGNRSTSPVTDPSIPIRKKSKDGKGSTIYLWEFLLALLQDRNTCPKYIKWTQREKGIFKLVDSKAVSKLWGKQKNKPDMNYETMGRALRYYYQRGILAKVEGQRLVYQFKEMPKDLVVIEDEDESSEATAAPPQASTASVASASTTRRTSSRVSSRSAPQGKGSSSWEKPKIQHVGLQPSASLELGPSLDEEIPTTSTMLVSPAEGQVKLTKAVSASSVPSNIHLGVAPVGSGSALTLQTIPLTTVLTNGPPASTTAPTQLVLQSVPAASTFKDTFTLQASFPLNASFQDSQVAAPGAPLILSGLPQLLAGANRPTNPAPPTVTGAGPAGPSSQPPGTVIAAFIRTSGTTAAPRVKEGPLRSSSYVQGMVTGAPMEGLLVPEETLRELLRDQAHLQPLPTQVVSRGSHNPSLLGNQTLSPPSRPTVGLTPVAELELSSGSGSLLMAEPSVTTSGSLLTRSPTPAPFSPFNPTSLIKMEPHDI
Summary of the method: as §1

ELK4 = molecular target: T9, ELK4 (Homo sapiens, UniProt P28324-2 1-405); conditions: protein: recombinant; tags: N-terminal GST; dsDNA, one strand shown
T9 sequence: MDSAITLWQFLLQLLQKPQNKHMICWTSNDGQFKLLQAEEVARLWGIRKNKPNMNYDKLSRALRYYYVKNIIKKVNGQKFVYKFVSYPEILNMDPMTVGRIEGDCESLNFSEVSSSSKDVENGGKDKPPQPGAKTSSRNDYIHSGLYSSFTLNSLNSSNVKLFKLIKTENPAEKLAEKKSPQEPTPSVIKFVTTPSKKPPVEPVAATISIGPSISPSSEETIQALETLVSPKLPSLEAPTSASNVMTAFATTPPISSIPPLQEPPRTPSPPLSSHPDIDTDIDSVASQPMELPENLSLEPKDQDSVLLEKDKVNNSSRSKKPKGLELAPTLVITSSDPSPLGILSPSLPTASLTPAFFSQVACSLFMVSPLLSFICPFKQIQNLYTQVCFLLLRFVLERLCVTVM
Summary of the method: as §1

ETV2 = molecular target: T10, ETV2 (Homo sapiens, UniProt O00321 1-342); conditions: protein: recombinant; tags: N-terminal GST; dsDNA, one strand shown
T10 sequence: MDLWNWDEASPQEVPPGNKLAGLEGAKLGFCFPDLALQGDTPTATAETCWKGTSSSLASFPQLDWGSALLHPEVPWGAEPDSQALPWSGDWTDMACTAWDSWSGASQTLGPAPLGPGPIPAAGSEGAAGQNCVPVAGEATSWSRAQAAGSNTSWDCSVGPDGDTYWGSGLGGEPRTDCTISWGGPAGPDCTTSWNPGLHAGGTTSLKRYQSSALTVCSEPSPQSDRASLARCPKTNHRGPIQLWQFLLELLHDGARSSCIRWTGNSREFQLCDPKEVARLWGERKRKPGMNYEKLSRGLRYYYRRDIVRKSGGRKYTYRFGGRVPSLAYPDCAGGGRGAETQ
Summary of the method: as §1

ELF3 = molecular target: T11, ELF3 (Homo sapiens, UniProt P78545 1-371); conditions: protein: recombinant; tags: N-terminal GST; dsDNA, one strand shown
T11 sequence: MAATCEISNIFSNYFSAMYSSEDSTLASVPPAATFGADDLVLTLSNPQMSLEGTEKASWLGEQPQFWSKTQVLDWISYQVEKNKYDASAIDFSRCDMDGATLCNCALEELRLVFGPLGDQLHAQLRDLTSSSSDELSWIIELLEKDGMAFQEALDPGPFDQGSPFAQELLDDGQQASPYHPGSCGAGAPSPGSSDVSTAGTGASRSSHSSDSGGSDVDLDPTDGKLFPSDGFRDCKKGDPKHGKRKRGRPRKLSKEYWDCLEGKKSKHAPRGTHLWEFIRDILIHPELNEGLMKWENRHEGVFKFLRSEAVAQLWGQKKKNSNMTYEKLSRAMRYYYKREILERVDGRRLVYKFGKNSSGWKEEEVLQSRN
Summary of the method: as §1

CRX = CRX (Homo sapiens, UniProt O43186 1-299); conditions: protein: recombinant; tags: N-terminal GST; dsDNA, one strand shown
Chain of CRX (O43186 whole entry): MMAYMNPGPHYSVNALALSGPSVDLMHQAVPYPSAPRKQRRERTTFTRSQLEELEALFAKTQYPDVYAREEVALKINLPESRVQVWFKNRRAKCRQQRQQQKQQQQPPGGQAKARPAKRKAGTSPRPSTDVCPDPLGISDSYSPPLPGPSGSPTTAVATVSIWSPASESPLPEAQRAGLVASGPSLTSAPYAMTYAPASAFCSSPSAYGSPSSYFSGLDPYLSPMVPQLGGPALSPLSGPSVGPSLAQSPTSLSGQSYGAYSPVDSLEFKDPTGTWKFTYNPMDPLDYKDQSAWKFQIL
Summary of the method: as §1

ETV1 = ETV1 (Homo sapiens, UniProt P50549 1-477); conditions: protein: recombinant; tags: N-terminal GST; dsDNA, one strand shown
Chain of ETV1 (P50549 whole entry): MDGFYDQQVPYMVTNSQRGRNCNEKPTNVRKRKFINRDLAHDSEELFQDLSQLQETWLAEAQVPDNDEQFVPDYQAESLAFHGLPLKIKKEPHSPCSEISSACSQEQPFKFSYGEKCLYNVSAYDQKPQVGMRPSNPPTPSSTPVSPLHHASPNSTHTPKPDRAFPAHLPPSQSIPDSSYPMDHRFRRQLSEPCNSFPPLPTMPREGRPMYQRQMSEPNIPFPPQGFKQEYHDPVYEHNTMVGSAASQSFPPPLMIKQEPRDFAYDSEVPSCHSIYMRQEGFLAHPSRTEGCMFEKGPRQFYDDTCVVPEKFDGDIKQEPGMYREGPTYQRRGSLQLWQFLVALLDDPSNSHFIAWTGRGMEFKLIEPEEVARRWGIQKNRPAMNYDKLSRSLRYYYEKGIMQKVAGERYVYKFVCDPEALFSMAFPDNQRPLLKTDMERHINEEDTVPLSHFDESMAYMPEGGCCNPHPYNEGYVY
Summary of the method: as §1

Which results are given for ATTAAA?
binding signal (FLI1): 1.14 fold enrichment (6-mer frequency, TF over GST control); binding signal (ELK1): 1.1 fold enrichment (6-mer frequency, TF over GST control); binding signal (GABPA): 1.16 fold enrichment (6-mer frequency, TF over GST control); binding signal (ERG): 1.09 fold enrichment (6-mer frequency, TF over GST control); binding signal (ELF1): 1.2 fold enrichment (6-mer frequency, TF over GST control); binding signal (EHF): 1.14 fold enrichment (6-mer frequency, TF over GST control); binding signal (SPI1): 1.13 fold enrichment (6-mer frequency, TF over GST control); binding signal (SPIB): 1.19 fold enrichment (6-mer frequency, TF over GST control); binding signal (ELK3): 1.16 fold enrichment (6-mer frequency, TF over GST control); binding signal (FEV): 1.1 fold enrichment (6-mer frequency, TF over GST control); binding signal (ETV5): 1.2 fold enrichment (6-mer frequency, TF over GST control); binding signal (HSF1): 1.97 fold enrichment (6-mer frequency, TF over GST control); binding signal (SPIC): 1.14 fold enrichment (6-mer frequency, TF over GST control); binding signal (ELF4): 1.16 fold enrichment (6-mer frequency, TF over GST control); binding signal (ELK4): 1.1 fold enrichment (6-mer frequency, TF over GST control); binding signal (ETV2): 1.16 fold enrichment (6-mer frequency, TF over GST control); binding signal (ELF3): 1.05 fold enrichment (6-mer frequency, TF over GST control); binding signal (CRX): 2.99 fold enrichment (6-mer frequency, TF over GST control); binding signal (ETV1): 1.18 fold enrichment (6-mer frequency, TF over GST control)
